Experiment [1] is described as follows: VALA_TUBHUV_Antagonist_TubuleLength: VALA Sciences human Umbilical Vein Endothelial Tubule Formation (TUBHUV) Antagonism Assay (AID 2284325). Summed up: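 Tubule length was imaged via CD31 immunofluorescence after a further 3-day compound exposure in 10 ng/ml VEGF, following 3-day pre-culture of HUVEC with HDF at 1:3. Vehicle 0.1% DMSO; suramin (100 uM) inhibition control.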

The nature of experiment [2]: TAMU_PeakParms_SingleDonor1434_Asystole: Texas A&M University (TAMU) 1.5-hr Human Induced Pluripotent Stem Cell (iPSC)-derived Cardiomyocytes Calcium (Ca+2) Flux Assay for Cardiotoxicity: Asystole (quiescence of beating) (AID 2284328). Summed up: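 Human iPSC-derived cardiomyocytes (donor 1434) were exposed to 0.2, 1, 10 and 100 uM compound in 0.5% DMSO for 90 min at 37C. Ca2+-dye fluorescence gave average peak frequency; POD is EC95, a 95% beat-rate drop versus DMSO.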

Experiment [3] relates to Brachyury (BRA) Protein Expression, Deisenroth Lab, TBXT (gene 6862). The experiment can be described thus: CCTE_Deisenroth_DEVTOX-GLR_legacy_Bra: (Legacy) CCTE's DevTox GLR-Endo Assay Evaluation of Brachyury (BRA) Protein Expression, Deisenroth Lab (AID 2284329; active = hit-call score of the fitted dose curve at least 0.9, where 1 is the maximum; inactive = score below 0.9). Summed up: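 High-content imaging of fixed RUES2-GLR cells after a 48-hour differentiation with two compound exposures yields percent cells whose Bra signal exceeds pluripotent control median by 5x BMAD; values are baseline-corrected to DMSO.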

A short description of experiment [4]: CCTE_Deisenroth_DEVTOX-GLR_legacy_CellCount: (Legacy) Viability Assessment in CCTE's DevTox GLR-Endo Assay, Deisenroth Lab (AID 2284331; active = hit-call score of the fitted dose curve at least 0.9, where 1 is the maximum; inactive = score below 0.9). Conditions: actives raise or lower the signal. The method, boiled down: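 Viability is taken from imaged nuclei counts in fixed RUES2-GLR cultures after 48 h of differentiation under two 24 h-spaced chemical exposures, 10 concentrations from 1 nM to 200 uM, gain or loss versus DMSO baseline.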

Experiment [5] in a line: VALA_TUBIPS_Antagonist_CellCount: Viability Assessment in the VALA Sciences human iPS-derived Endothelial Tubule Formation (TUBIPS) Antagonism Assay (AID 2284335). On the procedure:
VALA_TUBIPS_Agonist is a cell-based, multiplexed assay that uses human iPS-derived endothelial cells (iPSC). Measurements were taken 72 hours after chemical dosing in a 96-well plate.VALA_TUBIPS_Antagonist_CellCount is the one of two assay components measured from the VALA_TUBIPS_Antagonist assay. It is designed to make measurements of viability, a form of viability reporter, as detected with fluorescence intensity signals by HCS Fluorescent Imaging technology. Data from the assay component VALA_TUBIPS_Antagonist_CellCount was analyzed at the endpoint, VALA_TUBIPS_Antagonist_CellCount, in the positive analysis fitting direction relative to DMSO as the negative control and baseline of activity. Using a type of viability reporter, loss-of-signal activity can be used to understand viability. To generalize the intended target to other relatable targets, this assay endpoint is annotated to the cell cycle intended target family, where the subfamily is cell count.
[…]

In another experiment the test system is IYD (gene 389434). The experiment can be described thus: CCTE_GLTED_hIYD: CCTE's human Iodotyrosine Deiodinase (xIYD) Inhibition Assay, Great Lakes Toxicology and Ecology Division (GLTED) Lab (AID 2284317).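 Note: cell-free human IYD enzyme made in baculovirus insect cells; iodide freed from monoiodotyrosine measured by cerium arsenite color change at 420 nm.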 Summed up: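 Cell-free; baculovirus/insect-cell hIYD + MIT substrate + chemical, 3 h. Dowex column cleanup, then Ce4+/As3+ Sandell-Kolthoff read at A420 nm. Triplicate plates; normalized to 3-nitro-L-tyrosine (positive) and DMSO/NaOH (solvent).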

A short description of experiment [6]: VALA_MIGHUV2_CellCount: Viability Assessment in the VALA Sciences human Umbilical Vein Endothelial Cell Migration (MIGHUV) Assay, Area of Scratch Wound after Recovery (AID 2284314). The method, boiled down:
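Viability read-out: Hoechst-stained nuclei counted by fluorescence imaging after a 24 h recovery period in fixed, scratched HUVEC plates. Compound was dosed within 30 min of scratching at six concentrations (triplicate); DMSO at 0.1 % served as baseline.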

Experiment [7] is described as follows: VALA_MIGHUV2_WoundArea: VALA Sciences human Umbilical Vein Endothelial Cell Migration (MIGHUV) Assay, Area of Scratch Wound after Recovery (AID 2284316). Summed up: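 Wound-area endpoint read by fluorescence imaging of Hoechst-stained nuclei after a 24 h recovery period following scratch of HUVEC monolayers (9000 cells/well). Chemicals dosed within 30 min post-scratch, triplicate 6-point series, 0.1% DMSO vehicle; Cytochalasin D positive control.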

Experiment [8] is described as follows: CCTE_Mundy_HCI_iCellGluta_NOG_NeuriteLength: CCTE's Neurite Outgrowth Assay in iCellGluta cells for Neurite Length, Mundy Lab (AID 2284318). The method, boiled down: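 Automated high-content imaging of betaIII-tubulin (Alexa Fluor-488) and Hoechst-stained cells gave neurite length, normalized to the DMSO baseline.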
Experiment [9] can be described thus: VALA_MIGHUV1_ScratchOnly_CellCount: Viability Assessment in the VALA Sciences human Umbilical Vein Endothelial Cell Migration (MIGHUV) Assay, Scratch Wound Inhibited Recovery (AID 2284327). The method, boiled down:
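Hoechst-stained nuclei in the scratch wound were counted by high-content imaging after a 24 h recovery period. Scratched HUVEC monolayers received 6-point concentration series, triplicate, in 0.1% DMSO, fit against DMSO.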

Experiment [10] can be described thus: IUF_NPC1_cytotoxicity_72hr: Cytotoxicity Assessment at 72 hours in the Leibniz Research Institute for Environmental Medicine (IUF) Neural Progenitor Cell Proliferation Assay (NPC1) (AID 2284332).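 Note: rising LDH signal means more cytotoxicity.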 The method, boiled down:
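LDH in supernatant, resazurin→resorufin fluorescence (RFU), 72 h exposure, no re-dosing. Cells: primary hNPC spheres, one per well, EGF+FGF medium, 37C/5% CO2, pH 7.2-7.6. Fit: positive direction vs baseline and dynamic range.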

The nature of experiment [11]: VALA_MIGHUV1_ScratchOnly_WoundArea: VALA Sciences human Umbilical Vein Endothelial Cell Migration (MIGHUV) Assay, Area of Scratch Wound Inhibited Recovery (AID 2284336). Summed up:
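Wound area remaining after 24 h recovery imaged by Hoechst nuclear fluorescence in scratched HUVEC cultures, chemicals added within 30 min of scratching across a 6-point series. Gain of signal fitted against 0.1% DMSO; cytochalasin D positive control.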

Experiment [12] can be described thus: VALA_TUBHUV_Agonist_TubuleLength: VALA Sciences human Umbilical Vein Endothelial Tubule Formation (TUBHUV) Agonism Assay (AID 2284337). Summed up: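 Tubule length quantified by CD31 immunofluorescence imaging after fixation. HUVEC-HDF co-cultures (1:3) pre-grown 3 days with 10 ng/ml VEGF, then dosed 3 days in VEGF medium; 0.1 % DMSO vehicle baseline.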
Experiment [13] is described as follows: VALA_TUBIPS_Agonist_CellCount: Viability Assessment in the VALA Sciences human iPS-derived Endothelial Tubule Formation (TUBIPS) Agonism Assay (AID 2284338).
Experiment [14] in a line: CCTE_Mundy_HCI_iCellGluta_NOG_NeuronCount: CCTE's Neurite Outgrowth Assay in iCellGluta cells for Neuron Count, Mundy Lab (AID 2284340).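 Note: cells fixed about 48 h after compound addition.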 Summed up:
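Neuron count read by automated high-content imaging of Hoechst 33342 and betaIII-tubulin/Alexa Fluor-488 labelling in human iPSC glutamatergic neurons. Activity fitted relative to DMSO.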

Experiment [15] in a line: CCTE_Deisenroth_5AR_NBTE_donor: CCTE's 5alpha-reductase NanoBRET Target Engagement Assay […], Deisenroth Lab (AID 2284319; active = hit-call score of the fitted dose curve at least 0.9, where 1 is the maximum; inactive = score below 0.9). Conditions: actives raise or lower the signal. The method, boiled down:
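SRD5A2-NanoLuc, HEK293T, 20 h expression. Chemical 10 nM - 29.9 uM, 8 conc, duplicate; 3 h preincubation + 2 h testosterone tracer. Nano-Glo substrate plus extracellular NanoLuc inhibitor; donor lum 460 nm. DMSO baseline, bidirectional fit.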
(In BRET a luciferase serves as donor, and the signal depends on an acceptor being close.)

Experiment [16] can be described thus: CCTE_Deisenroth_5AR_NBTE_acceptor: CCTE's 5alpha-reductase NanoBRET Target Engagement Assay - Autofluorescence Screen, Deisenroth Lab (AID 2284321; active = hit-call score of the fitted dose curve at least 0.9, where 1 is the maximum; inactive = score below 0.9;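 note: compound fluorescence in the acceptor channel under 460 nm excitation flags autofluorescence artifacts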). Conditions: actives raise or lower the signal. Summed up: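 Autofluorescence counter-screen: chemicals at an assumed nominal 100 uM in DMSO were scanned in three independent runs with 460 nm excitation. Gain or loss of acceptor signal was fitted bidirectionally against DMSO.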

A further experiment relates to SRD5A2 (gene 6716). The experiment can be described thus: CCTE_Deisenroth_5AR_NBTE_ratio: CCTE's 5alpha-reductase NanoBRET Target Engagement Assay - Ratio, Deisenroth Lab (AID 2284322; active = hit-call score of the fitted dose curve at least 0.9, where 1 is the maximum; inactive = score below 0.9). The settings on record: actives raise or lower the signal. The method, boiled down: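 SRD5A2-NanoLuc HEK293T; cmpd 10 nM-29.9 uM, 3 h preinc + testosterone tracer 2 h; NanoBRET ratio 650/460; bidirectional fit vs DMSO.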

Records with an inconclusive call do not appear. Active and inactive are the calls of the source. Rule for the calls, unless noted: active = hit-call score of the fitted dose curve at least 0.9, where 1 is the maximum; inconclusive = response in the unintended direction; inactive = score below 0.9.

Data on 8 molecules can be found in PubChem BioAssay (EPA / NIEHS).

As usually defined, the AC50 is the concentration giving half of the maximal activity seen.

As for `CCCC(CCC)C(=O)O`, the outcome in experiment [1], in experiment [2], in experiment [3], in experiment [4] and in [5] was inactive.
For `CCCCCCCCCCCCCCCCOS(=O)(=O)O`, the concentration at half-maximal activity (AC50) in the experiment on IYD (gene 389434) is 32.7 µM (active).
For the molecule `Cn1cc[nH]c1=S`, the outcome in experiment [6], in [7], in [8], in [9], in experiment [10] and in experiment [5] was inactive. Besides, the molecule was classed as inactive in experiment [11], in experiment [12], in experiment [13] and in experiment [14].
In the case of `OCCNCCO`, the call in [5], in [11], in experiment [12] and in experiment [13] was inactive.
`NNC(=O)c1ccncc1`: the outcome in experiment [3] and in experiment [4] was inactive.
As for `CCCCCOC(C)=O`, the molecule was classed as inactive (in [15]; in [16]; with SRD5A2 (gene 6716)).
On to `CCN(CC)C(=S)SSC(=S)N(CC)CC`, for which the call in experiment [7], in experiment [2], in experiment [5], in experiment [11], in experiment [12] and in experiment [13] was inactive. For the same molecule, the values for the concentration at half-maximal activity (AC50) (in [15]; in experiment [16]; in the experiment with SRD5A2 (gene 6716)) were 50 µM (active), 39.6 µM (active) and 50 µM (active), respectively.
Regarding `OC[C@H]1O[C@@](CO)(O[C@H]2O[C@H](CO)[C@@H](O)[C@H](O)[C@H]2O)[C@@H](O)[C@@H]1O`, in experiment [2], the result was inactive.
